Source: article PMC4336329 (PLoS ONE, 2015)
Screen size: about 310,000 compounds; about 14,000 (4.5%) showed an effect of 50% or more. Effects have a minus sign here. What follows is part of a selection rich in strong results, with near analogues and random picks from the rest.

molecular target: human ether-à-go-go-related gene (hERG) potassium channel (human, UniProt Q12809); test: primary screen, population patch clamp on CHO cells stably expressing hERG; higher = less effect of the substance
Sequence (Q12809 whole entry, looked up): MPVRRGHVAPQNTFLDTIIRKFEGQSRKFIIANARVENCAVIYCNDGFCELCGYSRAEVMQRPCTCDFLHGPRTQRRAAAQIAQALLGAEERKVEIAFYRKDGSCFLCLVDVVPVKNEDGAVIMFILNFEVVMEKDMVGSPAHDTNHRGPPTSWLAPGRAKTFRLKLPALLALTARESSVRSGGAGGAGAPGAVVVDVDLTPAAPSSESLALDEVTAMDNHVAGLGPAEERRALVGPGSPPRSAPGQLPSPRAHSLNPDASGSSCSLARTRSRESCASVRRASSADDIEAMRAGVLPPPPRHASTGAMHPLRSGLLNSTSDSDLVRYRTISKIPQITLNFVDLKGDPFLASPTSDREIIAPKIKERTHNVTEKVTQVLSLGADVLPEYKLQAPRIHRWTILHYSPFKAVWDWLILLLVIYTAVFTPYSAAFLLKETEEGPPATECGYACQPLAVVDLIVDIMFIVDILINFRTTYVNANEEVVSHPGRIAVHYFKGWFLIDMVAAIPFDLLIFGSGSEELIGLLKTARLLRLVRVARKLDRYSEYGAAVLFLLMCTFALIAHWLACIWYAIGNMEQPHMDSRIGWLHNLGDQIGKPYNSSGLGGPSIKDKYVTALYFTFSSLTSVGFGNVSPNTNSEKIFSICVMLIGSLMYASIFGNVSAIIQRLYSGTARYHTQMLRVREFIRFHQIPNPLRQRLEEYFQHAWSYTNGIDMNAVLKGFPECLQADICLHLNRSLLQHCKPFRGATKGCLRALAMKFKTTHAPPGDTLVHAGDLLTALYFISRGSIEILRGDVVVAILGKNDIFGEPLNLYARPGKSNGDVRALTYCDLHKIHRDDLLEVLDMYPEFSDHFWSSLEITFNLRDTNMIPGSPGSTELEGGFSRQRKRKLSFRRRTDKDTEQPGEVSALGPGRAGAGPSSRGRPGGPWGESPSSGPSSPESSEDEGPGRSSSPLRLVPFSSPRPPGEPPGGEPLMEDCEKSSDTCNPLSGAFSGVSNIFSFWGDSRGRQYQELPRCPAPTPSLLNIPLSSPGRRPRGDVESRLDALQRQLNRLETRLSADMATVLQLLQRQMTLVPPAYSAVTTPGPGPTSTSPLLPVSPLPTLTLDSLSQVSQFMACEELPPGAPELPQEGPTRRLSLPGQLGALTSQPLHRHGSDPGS
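Further: peak tail current of the secondary pulse compared with the same well before compound.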

| Compound | hERG current change (%, negative = inhibition) at 10uM [%] |
| --- | --- |
| Oc1ccccc1-c1nc(NCc2ccco2)c2ccccc2n1 | 1.8 |
| CCCN(CC(=O)Nc1ccccc1OC)C(=O)c1ccc(S(=O)(=O)Nc2ccccc2)cc1 | -53.4 |
| COc1ccccc1N(CC(=O)NC(C)(C)C)C(=O)CCC(=O)Nc1nccs1 | -36.5 |
| Cc1cccc(/C=N/NC(=O)Cc2ccc(Cl)cc2)c1O | 18.6 |
| CN1CCN(S(=O)(=O)c2cccc(C(=O)Nc3cc(Cl)ccc3N3CCOCC3)c2)CC1 | -42.3 |
| O=C(CN(Cc1ccccc1)S(=O)(=O)c1ccccc1)NC1CC1 | -3.03 |
| O=C(Nc1ccc(Cl)c(Cl)c1)Nc1ccccn1 | 2.95 |
| O=C(Nc1ccc2c(c1)OCO2)C(c1ccc(Cl)cc1)N1CCN(C(=O)c2ccco2)CC1 (stereo not shown) | -40 |
| Cc1cc(C(=O)OCC(=O)NCc2ccco2)c(C)n1-c1ccc(F)cc1 | -28.3 |
| CN(C)c1ccc(NC(=O)CN2CCN(S(=O)(=O)c3cc(Cl)ccc3Cl)CC2)cc1 | -1.09 |
| O=c1oc2ccccc2c(N2CCCC2)c1CN1CCCC1 | 13 |
| CC(C)(C)c1csc(NC(=O)c2c(F)c(F)c(F)c(F)c2F)n1 | -63.9 |
| Cc1cc(C(=O)N2CCN(c3ccc(F)cc3)CC2)on1 | -14.5 |
| CCOCCCNC(=O)COc1ccc(OC)cc1 | 13.2 |
| CC(Oc1ccccc1)C(=O)N(CCC1=CCCCC1)c1c(N)n(Cc2ccccc2)c(=O)[nH]c1=O (stereo not shown) | -48.6 |
| O=C(OC(C(=O)NCC1CCCO1)c1ccccn1)c1cccs1 (stereo not shown) | 1.83 |
| CN(C)CCN=Cc1c(O)n(Cc2ccccc2)c(=O)c2ccccc12 | -52.2 |
| CCCC(=O)N1CCN(C2=NS(=O)(=O)c3ccccc32)CC1 | -3 |
| O=c1c2oc3ccccc3c2[nH]c(=S)n1-c1ccc(F)cc1 | 25.3 |
| COc1ccc(C(=O)C[n+]2ccc3c(c2)nc(-c2ccccc2)n3C)cc1.[Br-] | -1.44 |
| CN(C)CCCN(C(=O)c1ccc(S(=O)(=O)N2CCCCCC2)cc1)c1nc2ccc(F)cc2s1.Cl | -73.1 |
| C=CCNCCOCCOc1ccc(Cl)cc1C(C)(C)C.O=C(O)C(=O)O | 11.2 |

| Compound | hERG current change (%, negative = inhibition) at 10uM [%] |
| --- | --- |
| O=C(Cn1cc2c(n1)CCCCC2)NC1CCCCCC1 | 0.992 |
| COc1ccc(-n2cnc3cc(C(=O)NC4CCCC4)ccc32)cc1 | -67.9 |
| CCN1CCCC1CNC(=O)c1cc(N)ccc1OC.O.O=C(O)C(=O)O (stereo not shown) | 13.5 |
| NC(=O)C(F)(F)C12OC3C4C5CC(C6C5C3C61)C42 (stereo not shown) | 15.1 |
| COc1ccc2c(c1)c1nc3ccccc3nc1n2Cc1ccc(OC(C)C)c(OC)c1 | -0.905 |
| COc1ccc(OC)c(C(=O)NC(CC(N)=O)c2ccc(NCCN3CCCC3)c([N+](=O)[O-])c2)c1 (stereo not shown) | 8.75 |
| C=CCOc1ccc(/C=N/NC(=O)CN2CCCCC2)cc1OC | -61 |
| CC(C(=O)N1CCCC1)N(C)CC(=O)Nc1cccc(F)c1 (stereo not shown) | -0.435 |
| Cn1c(=O)c2c(SCc3cccnc3)nc(C3CC3)nc2n(C)c1=O | -9.63 |
| Cc1cccc(-c2c3c(=O)n(C)c(=O)n(C)c3cn2-c2ccccc2O)c1 | 1.06 |
| CCN(CC)C(=O)c1cn(-c2ccccc2)nc1-c1ccc2c(c1)OCCO2 | -3.56 |
| O=C(NCCN1C(=O)S/C(=C\c2cccnc2)C1=O)c1ccc(S(=O)(=O)N2CCCC2)cc1 | -11.3 |
| COc1ccc(S(=O)(=O)N2CCOCC2)cc1NC(=O)c1cccc2c(=O)c(C)c(-c3ccccc3)oc12 | -32.9 |
| O=C(COc1ccc(Cl)cc1)Nc1ccc(NC(=O)c2ccco2)cc1 | 13.4 |
| CCCn1c(=O)c2c(nc3n2CC(C)CN3Cc2ccccc2)n(C)c1=O (stereo not shown) | -39.4 |
| COC(=O)c1sccc1NC(=O)Nc1ccccc1F | 13.4 |
| COCCCn1c(C)csc1=Nc1cccnc1 | 4.68 |
| CCn1c(=O)cc(OCC(=O)Nc2ccccc2N2CCN(C)CC2)c2ccccc21 | -58.3 |
| O=C(Nc1nccs1)c1nc[nH]c1C(=O)NCc1ccccc1 | 3.34 |
| Cc1ccc(C)c(S(=O)(=O)N2CCN(CC(=O)Nc3ccc4c(c3)OCCO4)CC2)c1 | -13.9 |
| CC(=O)Nc1nc2ccc(S(=O)(=O)N3CCCCC3)cc2s1 | 11.4 |
| CCOC(=O)c1c(NC(=S)Nc2ccccc2)sc2c1CCN(CCc1ccccc1)C2 | -64.1 |

| Compound | hERG current change (%, negative = inhibition) at 10uM [%] |
| --- | --- |
| Cc1ccc(C(=O)N/C(=C\c2ccco2)C(=O)NCCN2CCOCC2)cc1 | -23.2 |
| CCOC(=O)N1CCN(C(=O)/C(=C/c2ccc(Br)cc2)NC(=O)c2ccc(OC)cc2)CC1 | -78.2 |
| COc1ccc(CCNC(=O)COC(=O)Cc2ccc(OC)cc2)cc1 | 9.48 |
| CN1CCN(c2ccccc2NC(=O)c2ccc(-c3ccc(Cl)cc3Cl)o2)CC1 | -3.82 |
| COc1ccc(NS(=O)(=O)c2cc3c(cc2C)N(C)CCO3)c(OC)c1 | 1.28 |
| C=CCNC(=O)c1c(-c2c(F)cccc2Cl)noc1C | -1.62 |
| Cc1ccc(C)c(NC(=S)N/N=C2\CCc3ccccc32)c1 | 9.03 |
| Cc1cc(C(=O)OCC(=O)N2CCN(C(=O)c3ccco3)CC2)c(C)n1-c1ccc(F)cc1 | -66.4 |
| Cc1sc(NC(=O)c2ccco2)c(C(c2cccnc2)N2CCN(CCO)CC2)c1C (stereo not shown) | -20.9 |
| COc1cc2c(cc1OC)C(c1ccccc1)N(C(=O)c1ccccc1)CC2 (stereo not shown) | -13.1 |
| CS/C(=N\S(=O)(=O)c1ccccc1)c1ccccc1 | 0.781 |
| CCOC(=O)C1CCCN(S(=O)(=O)c2ccc(-n3cnnn3)c(C)c2)C1 (stereo not shown) | -11.3 |
| O=C(Nc1ccccc1Cl)C1(c2ccccc2)CC1(Cl)Cl (stereo not shown) | -0.213 |
| O=C(c1ccc2c(=O)n3c(nc2c1)CCCCC3)N1CCN(c2ccc(F)cc2)CC1 | -42.1 |
| CCOC(=O)C1=C(COC(=O)c2ccc([N+](=O)[O-])o2)NC(=O)NC1C (stereo not shown) | -7.36 |
| Cc1[nH]c2ccccc2c1SCc1nnc(SCc2ccccc2)n1C | 4.6 |
| Cc1ccc(S(=O)(=O)Nc2ccccc2)cc1C(=O)N1CCCC1 | -4.95 |
| Cc1ccc(-c2csc(N(Cc3ccco3)C(=O)c3cccs3)n2)cc1 | 11.6 |
| CC1CCCN(CC(=O)Nc2cc(Cl)ccc2Oc2ccccc2)C1 (stereo not shown) | 14.3 |
| CCc1ccc(N2CC(C(=O)OCC(=O)Nc3ccc([N+](=O)[O-])cc3)CC2=O)cc1 (stereo not shown) | -36.9 |
| COc1cc2c(cc1OC)CN(C(=O)COc1ccc(C#N)cc1)CC2 | -63.4 |
| CC(NC(=O)c1ccc([N+](=O)[O-])cc1Cl)C1CC2CCC1C2 (stereo not shown) | -58.2 |

| Compound | hERG current change (%, negative = inhibition) at 10uM [%] |
| --- | --- |
| COc1ccc(C(=O)Nc2ccc(N3CCCCCC3)cc2)cc1S(=O)(=O)N1CCOCC1 | -40.1 |
| Cc1cccc(-c2cc3nc(C)c(C)c(NCCCn4ccnc4)n3n2)c1 | -68.9 |
| O=C(Nc1ccc(S(=O)(=O)N2CCCC2)cc1)C1CCCN1C(=O)c1cccs1 (stereo not shown) | 0.837 |
| COC(=O)C1=CN(CCCN2CCCC2=O)C=C(C(=O)OC)C1c1cccs1 | -25.1 |
| COS(=O)(=O)[O-].C[N+]1(C)CCC(=C(c2ccccc2)c2ccccc2)CC1 | -71 |
| CC(C)(C)OC(=O)NCCc1nnc(SCC(=O)Nc2cccc(Cl)c2)o1 | 6.91 |
| Cc1ccc(OCC(=O)NNC(=O)CCc2ccccc2)c(Br)c1 | 10 |
| Cc1cc(C(=O)NC2CC(C)(C)Cc3c2cnn3-c2cccc(F)c2)n(C)n1 (stereo not shown) | -32.6 |
| COc1ccc(-n2nc(C(=O)NCC(=O)NCCCN3CC(C)CC(C)C3)c3ccccc3c2=O)cc1 (stereo not shown) | -37.2 |
| Cc1ccc(CC(=O)NCCc2ccc(S(N)(=O)=O)cc2)cc1 | 5.87 |
| CCOc1ccccc1CN1CCN(Cc2csc(C(C)=O)c2)CC1CCO (stereo not shown) | -44.5 |
| CC(Oc1ccc(-c2ccccc2)c(F)c1)c1ccn(S(=O)(=O)c2ccc(Br)cc2)n1 (stereo not shown) | 7.43 |
| CC(C)CN1CCN(Cc2cccn2-c2ccccn2)CC1CCO (stereo not shown) | -55.9 |
| Cc1cc(C)n2nc(SCCOc3ccc(F)cc3)nc2n1 | -68.8 |
| COc1ccc(CNC(=O)CCCn2ncn3c(cc4occc43)c2=O)cc1 | -22.4 |
| CC(C)CN1CCN(Cc2c(F)cccc2Cl)CC1CCO (stereo not shown) | -10.4 |
| C#CCNC(=O)C1=C[C@H](c2ccc(C(F)(F)F)cc2)C[C@H](OCCCCO)O1 | -6.12 |
| COc1ccc(OC)c(-n2nnnc2SCC(=O)NCCc2ccccc2)c1 | -20.3 |
| O=C(O)C(=O)O.c1ccc(-c2cc(N3CCOCC3)nc3ccccc23)cc1 | -11.6 |
| Cl.OC(COC(c1ccc(Cl)cc1)c1ccc(Cl)cc1)CN1CCN(c2ccccn2)CC1 (stereo not shown) | -82.4 |
| O=C(NC1CCCCC1)C1CCC(CNS(=O)(=O)c2ccccc2)CC1 (stereo not shown) | 10.3 |
| CC1(C)COC(c2coc3ccccc3c2=O)OC1 | 3.85 |
